The full ranking holds about 59,000 sequences; the median of the read-out is about -0.00055, and the lowest 2% start at about -2. This is one part of a sample in which the lowest values are shown more often than they occur.

A short description of the assay: Identification of proteins required for the processing of the EWS-FLI1 nascent transcript.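 Note: robust z of luciferase light less the median z of siRNAs with the same seed.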 The settings on record: TC32 Ewing sarcoma NR0B1-luc vs CMV-luc (EWS-FLI1 target promoter against control promoter), 48 h; screened at 20 nM (by protocol). In a few lines:
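Genome-wide siRNA screen (Ambion v4.1, three siRNAs per gene, 20 nM final, RNAiMax) in Ewing sarcoma TC32 cells carrying NR0B1-promoter or CMV-promoter luciferase; OneGlo luciferase read 48 h post-transfection. Data normalized, z-score-MAD transformed and seed-adjusted.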
For the sequence UUCUUAUAUGUAGUACGGG against ZNF506, the seed-corrected z-score is -0.657. On to UACGAUUCUUGAGUGGAAG against BACH1, for which the seed-corrected z-score is 0.239. As to UGAGCAUUUAUUGUGAGUG against OR2T6, the seed-corrected z-score was -0.244. Regarding ACAUAUAGUAUCAUUAUGG against SLC35D2, the seed-corrected z-score stood at 0.0309. UUUGAAAUCAACAUAGAGG against LINC00574 had a seed-corrected z-score of -0.00543. The result for UUCGAUACCAGCCGGUAGC against F8A2 reads -12.9; that for UCAGGUACAAUUCUGAUUC against KRT38, -0.223; that for UAUCUGUGCAGUUAAGAUG against LOC401220, -0.155. With UUUCUGACCACGUCUAGCA against PEX11B, the seed-corrected z-score turned out to be 0.368. For the sequence UUAACUGCAUCCCUAAUCC against AVEN, the seed-corrected z-score is -1.22. As to UGAACAUCCAGUUCUUCCC against CHERP, the seed-corrected z-score was determined as -1.4.

In turn, UAGAGGCUCAUCAUAGAUG against GPATCH3 had a seed-corrected z-score of -0.0793. As to UUCUAGAUAAUAACUCUCC against CCDC47, the seed-corrected z-score is 0.297.

UGGAUUGUAACCUUUCAUC against EIF2B5 gave a seed-corrected z-score of -0.151. For the sequence AAAGAUGCAACCAAUGCUC against CDK3, the seed-corrected z-score is -0.134.

In the case of AUACCUUUCAGGAUGAGGG against TMEM178A, the seed-corrected z-score was -0.305. As to AAUUAUUCGACUGACAUAG against RFC4, the seed-corrected z-score is -2.19. Take UUACAGGUAGCGGCAAGCA against SP8: the seed-corrected z-score is 0.823. The result for UCUGUUUUGAAGGACCUCU against ENTPD6 reads 0.116; that for UAUCUGAGAGUGAUCCUUC against LRRC47, 1.55. As to ACAGCUAUAAAGGUGAUCC against MTMR1, the seed-corrected z-score is -2.56. AACCUUUAACUUGUGCUCC against ELAC2: the seed-corrected z-score was 0.641. Turning to AAUGUUCCUAUUUAUUUCG against RNF214, the seed-corrected z-score came to -0.629. For AUGGUAGCGGAAGAAAUUC against TMEM205, the seed-corrected z-score was -2.26. As for AUAGGUACUACAUAUGAGC against DSC2, the figure is -0.323; as for AAUAUCAAUACGAUCUCUG against SNAP23, -0.225. In turn, AAUUUGCUAAAUCGUAUUC against CLLU1 yielded a seed-corrected z-score of -0.521.

AAUGGAUCCAAAGAGGCUA against KIFC2 yielded a seed-corrected z-score of 0.744. Consider UAGGAUGGAACAUCAAUCU against WASH5P, for which the seed-corrected z-score was -2.88. In turn, UUAAUGAUAAACACGUCUU against LMX1A yielded a seed-corrected z-score of -0.388. UAAGUUCACUGUUCCAUAU against EDEM2: the seed-corrected z-score was 0.761. For UCUCGGUCGAUGAAGUACC against KCTD7, the seed-corrected z-score is -3.05.

Turning to UUCAUAGCCUCUUCAAUGG against SPAG7, the seed-corrected z-score amounted to -1.44. UUUCGAUUUAAAAGAGCCC against RALGPS1 registered a seed-corrected z-score of 1.28. On to UAUGUAGCAAAUCACAGUA against TMEM39A, for which the seed-corrected z-score was 0.421. As for UUGGUAGAGAGGUAAAAUG against KRTAP4-4, the seed-corrected z-score was 1.06. As for UUUCUUUUCGGCUCUAGGG against NKX2-5, the seed-corrected z-score was -1.12. Turning to AAUACUUGAAGGAAUAGGC against SUPT6H, the seed-corrected z-score is -5.83. The result for UUCGAUAUACCAGAACCGC against LPGAT1 reads -1.1; that for AAAGCGAAGAGGUCUAGGC against PASK, 0.632. In the case of UCUGUAACCUUGGUAAGGC against C10orf2, the seed-corrected z-score stood at 0.0621. As to AUCAAUUUGUCCUCCAUCC against RNPS1P1, the seed-corrected z-score was -0.331. Turning to UGCAGUAGAAUUUACACGC against RB1, the seed-corrected z-score was -2.42. As to AUAGGCUUUAUCAAGAUCG against MPP5, the seed-corrected z-score was 0.288.

Sequence UUUCACUCCACUGAAGUAC against CDKL1 showed a seed-corrected z-score of -0.736. For UCUCCUAUAGGACCUGUGC against MGAM, the seed-corrected z-score was -0.17. Sequence UGAACAUAAAUUCCAGCUC against CLEC2L displayed a seed-corrected z-score of 0.442.

Sequence UCUGUUUUCAGGUCUUCCA against PMM1 had a seed-corrected z-score of 0.485. With UAAUUUCAGAGUAUGUCCG against PCDHAC2, the seed-corrected z-score was -0.214. In the case of UAUGCUUUCUUGACAGCCC against KCNAB1, the seed-corrected z-score was -4.96. As for UCCGUUUUUGAGAAACUUG against PNLDC1, the figure is -0.423. The result for UUCUCGUUCUGUUAAGUUC against CCDC144B reads 0.479; that for UGAUCUUAUAGUAAUCAGG against BRD4, -2.52.

With UUGAAGUUUGGAUAUUACC against GABPB2, the seed-corrected z-score was -0.668.

For the sequence UUUGGUUGAAGGGACCCUC against OR1J2, the seed-corrected z-score was 0.501. As for UGGUGAUUCAGAUAGCUGG against ARHGAP11A, the seed-corrected z-score was -0.84. The sequence UGAGGAUAAAGCGAAGAGC against VARS2 gave a seed-corrected z-score of 0.0595. In the case of AAAAUAAUCGAUGUGAUUU against FOXI3, the seed-corrected z-score was -0.41.

UGCUGUAUCCUCUAUAUCC against RFX5 came in with a seed-corrected z-score of -0.0572. As for AGCUUUAUUCAGUCAGUGC against GPBAR1, the figure is -0.579; as for AUAGUUAUCCUUUAAUAAC against SLC2A3, -2.2. Consider UUAUGUAUCAUACAAAAGU against YPEL4, for which the seed-corrected z-score was 1.55. For the sequence UGAUGGUAGAGUUCCAGUG against MYBL2, the seed-corrected z-score is -0.637. On to UCUGAAACAAUCCUCACUC against LINC00598, for which the seed-corrected z-score is -0.139. Consider UUCCUUCCUCGUUCAUUGC against KGFLP1, for which the seed-corrected z-score was -2.1.

The sequence UUUGGGCCUGCUGAAAUUG against RNF148 yielded a seed-corrected z-score of 0.493. For UCAUGUAAAACUCUCGGCC against PARS2, the seed-corrected z-score is -0.0062.
